# Experimental data as given in PubChem BioAssay (NCATS).
# Records with an inconclusive call do not appear. A call without a number means that no potency is given here. Activity calls are given as the source filed them. Calls follow the shape of the dose curve; as a rule, active = well fitted curve in the direction sought with a large enough effect; inconclusive = small, poorly fitted or top-dose-only effect, or another doubt; inactive = no such curve, though single readings can be large; an effect the other way counts as inactive or inconclusive.
# Test system: Nanoluciferase (engineered Oplophorus gracilirostris luciferase)
# Assay: Primary Nanoluciferase (NLuc) qHTS assay for identification of artifact compounds. (AID 1845222)
# Conditions: NLuc-conditioned medium, Nano-Glo luminescence, 5 min; series mostly up to 54.1 µM
# Method in brief: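 Diluted conditioned medium from NLuc-expressing S16 cells treated with compounds for 15 min at room temperature, then Nano-Glo substrate added; luminescence read after 5 min. Percent inhibition versus no-enzyme and DMSO controls fitted to 4-parameter Hill equation.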
row,Compound,Potency
1,COC(=O)c1ccc2c(c1)[nH]c1ncnc(NCCCN3CCCCC3)c12,inactive
2,CCCCCCCOc1cc2c(cc1/C(C)=C/c1ccc(C(=O)O)cc1)C(C)(C)CCS2(=O)=O,inactive
3,COc1ccnc(CS(=O)c2nc3cc(OC(F)F)ccc3[nH]2)c1OC (stereo unspecified),inactive
4,COc1cc(C(=O)O)ccc1NC(=O)C1NC(CC(C)(C)C)C(C#N)(c2ccc(Cl)cc2F)C1c1cccc(Cl)c1F (stereo unspecified),inactive
5,CCOC(=O)N1c2ccc(C(F)(F)F)cc2C(N(Cc2cc(C(F)(F)F)cc(C(F)(F)F)c2)C(=O)OC)CC1CC (stereo unspecified),inactive
6,CN1CCC(NC(=O)c2cc(-c3c(O)cc(O)cc3Oc3ccc([N+](=O)[O-])cc3)on2)CC1,inactive
7,NC(=O)c1cccc2[nH]c(-c3ccc(C4CCCN4)cc3F)nc12 (stereo unspecified),inactive
8,Nc1nc(Nc2ccc3c(c2)CCC(N2CCCC2)CC3)nn1-c1cc2c(nn1)-c1ccccc1CCC2 (stereo unspecified),inactive
9,Nc1nc2c(s1)CCN(Cc1ccc(Cl)cc1)CC2,inactive
10,C=CC(=O)N1CCCC(n2nc(-c3ccc(Oc4ccccc4)cc3)c3c(N)ncnc32)C1 (stereo unspecified),inactive
11,COc1cc(C2OC(c3ccc(OC)c(OC)c3)C(C)C2C)ccc1O (stereo unspecified),inactive
12,Cc1nc2ccc(CN(C)c3ccc(C(=O)NC(CCC(=O)O)C(=O)O)s3)cc2c(=O)[nH]1 (stereo unspecified),inactive
13,C[C@@H](c1ccc2nccn2c1)n1nnc2ncc(-c3cnn(C)c3)nc21,inactive
14,C=C(NC(=O)C(=C)NC(=O)c1csc(C2=NC3c4csc(n4)C4NC(=O)c5csc(n5)C(C(C)(O)C(C)O)NC(=O)C5CSC(=N5)/C(=C/C)NC(=O)C(C(C)O)NC(=O)c5csc(n5)C3(CC2)NC(=O)C(C)NC(=O)C(=C)NC(=O)C(C)NC(=O)C(C(C)CC)NC2C=Cc3c(C(C)O)cc(nc3C2O)C(=O)OC4C)n1)C(N)=O (stereo unspecified),inactive
15,Cc1nc2cc(C(=O)NCc3ccccn3)nn2c(C)c1Cc1cccc(Cl)c1,inactive
16,Cc1cc(-c2nc3cc(F)ccc3s2)ccc1NC(=O)[C@@H](N)CCCCN,inactive
17,O=C1C[C@]23C=CCN4CCC5c6cc7c(cc6N1[C@@]5(CC2)C43)OCO7 (stereo partly specified),inactive
18,NS(=O)(=O)c1ccc(N2N=C(c3ccccc3)CC2c2ccccc2)cc1 (stereo unspecified),inactive

# Test system: not listed separately
# Assay: Primary redox qHTS assay for identification of artifact compounds. (AID 1845223)
# Conditions: Amplex Red/HRP redox cycling with DTT, fluorescence; series mostly up to 53.8 µM
# Method in brief: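 Amplex Red (25 uM) and HRP (250 mU/mL) in HBSS, with compounds for 15 min, then 250 uM DTT for 30 min, room temperature, dark. Fluorescence 525/598 nm read; normalized to DMSO and 10 uM DA3003; Hill fit.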
row,Compound,Potency
1,CN(C)S(=O)(=O)c1ccc(NC(=S)N2CCC(C(O)(c3ccccc3)c3ccccc3)CC2)cc1,inactive
2,C=CC(C)(C)C12CC3C(=O)N4C(CC5(C(C)(C)C=C)c6ccccc6NC45)C(=O)N3C1Nc1ccccc12 (stereo unspecified),inactive
3,CC(=O)Nc1nc(C)c(-c2nc(N3CCCC(O)C3)no2)s1 (stereo unspecified),inactive
4,Cn1cc(-c2cnn3c(N)c(Br)c(C4CCCNC4)nc23)cn1 (stereo unspecified),inactive
5,O=C(Nc1ccccc1C(=O)NC1CCCCNC1=O)c1cc2ccccc2s1 (stereo unspecified),inactive
6,CN(C)C(=O)Nc1cccc(-c2ccc(N(C)C)cc2)c1,inactive
7,COc1cc(N(C)CCN(C)C)c(N)cc1Nc1nccc(-c2cn(C)c3ccccc23)n1,inactive
8,CCC(C(C)O)n1ncn(-c2ccc(N3CCN(c4ccc(OCC5COC(Cn6cncn6)(c6ccc(F)cc6F)C5)cc4)CC3)cc2)c1=O (stereo unspecified),inactive
9,Fc1ccc(N2CCCCC2)c(NC(=S)c2ccncc2)c1,inactive
10,Cc1[nH]c(/C=C2\C(=O)Nc3cc(-c4ccccc4)ccc32)c(C)c1CCC(=O)O,inactive
11,O=C(NCc1cccs1)c1cc2nc(-c3ccco3)cc(C(F)(F)Cl)n2n1,inactive
12,COc1cc2ncc(-c3ccccc3)nc2cc1OC,inactive
13,c1cc(NC2CCNCC2)nc(-c2cnc3ccccn23)c1,inactive
14,CCCCCc1ccc(/C=C/C(=O)Nc2cc(Cl)ccc2C(=O)O)cc1,inactive
15,Cc1cc2occ(CN(C)CCN(C)Cc3cn(-c4cccc(C(F)(F)F)c4)c4ccccc34)c(=O)c2cc1C,inactive
16,Cc1cc(N2CCOCC2)ccc1Nc1nc(NC2CCCCC2)c2[nH]cnc2n1,inactive
17,COC(=O)c1ccc2c(c1)[nH]c1ncnc(NCCCN3CCCCC3)c12,inactive

row,Compound,Potency
1,CCCCCCCOc1cc2c(cc1/C(C)=C/c1ccc(C(=O)O)cc1)C(C)(C)CCS2(=O)=O,inactive
2,CC(=O)Nc1cccc(-c2csc(Nc3cc(C)ccn3)n2)c1,inactive
3,N#C/C(=C1\Nc2ccccc2S1)c1ccnc(NCCc2cccnc2)n1,inactive
4,COc1cc(CCc2cc(NC(=O)c3ccc(N4CC(C)NC(C)C4)cc3)n[nH]2)cc(OC)c1 (stereo unspecified),inactive
5,COc1cc(C(=O)O)ccc1NC(=O)C1NC(CC(C)(C)C)C(C#N)(c2ccc(Cl)cc2F)C1c1cccc(Cl)c1F (stereo unspecified),inactive
6,CCOC(=O)N1c2ccc(C(F)(F)F)cc2C(N(Cc2cc(C(F)(F)F)cc(C(F)(F)F)c2)C(=O)OC)CC1CC (stereo unspecified),inactive
7,NC(=O)c1cccc2[nH]c(-c3ccc(C4CCCN4)cc3F)nc12 (stereo unspecified),inactive
8,Nc1nc(Nc2ccc3c(c2)CCC(N2CCCC2)CC3)nn1-c1cc2c(nn1)-c1ccccc1CCC2 (stereo unspecified),inactive
9,Nc1nc2c(s1)CCN(Cc1ccc(Cl)cc1)CC2,inactive
10,C=CC(=O)N1CCCC(n2nc(-c3ccc(Oc4ccccc4)cc3)c3c(N)ncnc32)C1 (stereo unspecified),inactive
11,COc1cc(C2OC(c3ccc(OC)c(OC)c3)C(C)C2C)ccc1O (stereo unspecified),inactive
12,Cc1nc2ccc(CN(C)c3ccc(C(=O)NC(CCC(=O)O)C(=O)O)s3)cc2c(=O)[nH]1 (stereo unspecified),inactive
13,C[C@@H](c1ccc2nccn2c1)n1nnc2ncc(-c3cnn(C)c3)nc21,inactive
14,Cc1nc2cc(C(=O)NCc3ccccn3)nn2c(C)c1Cc1cccc(Cl)c1,inactive
15,O=C1C[C@]23C=CCN4CCC5c6cc7c(cc6N1[C@@]5(CC2)C43)OCO7 (stereo partly specified),inactive
16,NS(=O)(=O)c1ccc(N2N=C(c3ccccc3)CC2c2ccccc2)cc1 (stereo unspecified),inactive
